# Source: the supplement of paper PMC9135407
# “And” between values parts separate entries of the source, which are not always exact repeats. Identical values can stand only once. Counter-ions that a name gives are not always drawn. Among all 5,800 compounds or so, about 620 (11%) showed activity. The entries come from a sample that favours actives as a whole. Unmarked numbers belong to inactive results.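 Rule for the calls: active = score above a cut-off or among the top three wells of a plate; in these data no inactive exceeds 0.85.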
# System: primary human hepatic stellate cells (donor 1)
# Test: scaled lipid accumulation score (0 = DMSO-like, 1 = nortriptyline-like); higher = stronger HSC inactivation (lipid re-accumulation), active = hit call of the paper
# Settings: 48 h
# [1] = library stock concentration: 3.33 mM
# [2] = library stock concentration: 10 mM
# [3] = library stock concentration: 1 mM
# [4] = library stock concentration: 5.2 mM
# [5] = library stock concentration: 6.4 mM
compound,measurement,setting,value
CC[C@H](CO)Nc1nc(NCc2ccccc2O)c2ncn(C(C)C)c2n1 [Olomoucine II],scaled lipid accumulation score,[1],0.299
NC1=N[C@@]2(c3cc(NC(=O)c4ccc(F)cn4)ccc3F)COC[C@H]2CS1,scaled lipid accumulation score,[1],0.012
same,scaled lipid accumulation score,[2],0.209
C[C@]12CCC(=O)C=C1CC[C@@H]1[C@@H]2[C@@H](O)C[C@@]2(C)[C@H]1CC[C@]2(O)C(=O)COP(=O)(O)O [Hydrocortisone phosphate triethylamine],scaled lipid accumulation score,library stock concentration: 3.1 mM,≤ -0.001
CCOc1nc2cccc(C(=O)O)c2n1Cc1ccc(-c2ccccc2-c2noc(=O)[nH]2)cc1 [Azilsartan],scaled lipid accumulation score,[1],≤ 0
same,scaled lipid accumulation score,[2],≤ 0
CCCCC[C@H](O)/C=C/[C@H]1C(=O)C[C@H](O)[C@@H]1C/C=C/CCCC(=O)O [5-trans Prostaglandin D2],scaled lipid accumulation score,[3],≤ 0
COC(=O)C1=C(C)NC(C)=C(C(=O)OCCCN2CCC(c3ccccc3)(c3ccccc3)CC2)[C@@H]1c1cccc([N+](=O)[O-])c1 [(R)-(-)-Niguldipine hydrochloride],scaled lipid accumulation score,[2],≤ -0.006
C=C1C(=O)OC2CC1C(OC(C)=O)C/C(C)=C/CC/C(C)=C/CC[C@]2(C)O (stereo partly drawn) [Crassin acetate],scaled lipid accumulation score,[2],1.04 (active)
C=C1C(=O)O[C@@H]2/C=C(\C)CC/C=C(\C)CC[C@@H]12 [Costunolide],scaled lipid accumulation score,[1],≤ 0
same,scaled lipid accumulation score,[2],0.163 and ≤ -0.001
C=C1C(=O)O[C@H]2[C@H]1CC/C(C)=C/CC[C@@]1(C)O[C@@H]21 [(-)-Parthenolide],scaled lipid accumulation score,[1],0.099
same,scaled lipid accumulation score,[2],0.534
C=C1C(=O)O[C@H]2[C@H]1CC/C(C)=C/CC[C@@]1(C)O[C@@H]21 [Parthenolide],scaled lipid accumulation score,,0.539
same,scaled lipid accumulation score,[2],0.317 and 0.269
same,scaled lipid accumulation score,library stock concentration: 20.1 mM,0.417
CCCCCCCC/C=C\CCCCCCCCOC[C@H](COP(=O)([O-])OCC[N+](C)(C)C)OC(C)=O,scaled lipid accumulation score,[3],≤ -0.018
CC(=O)NCC(=O)N[C@H](CCC(=O)O)C(=O)O [N-Acetylglycyl-D-glutamic acid],scaled lipid accumulation score,[2],≤ 0
CN(C)CCCN1c2ccccc2CCc2ccc(Cl)cc21.Cl [Clomipramine hydrochloride] [listing 1 of 3 here],scaled lipid accumulation score,[2],1.01 (active)
CN(CCCN1c2ccccc2CCc2ccccc21)CC(=O)c1ccc(Cl)cc1 [Lofepramine],scaled lipid accumulation score,[2],0.323
CN(C)CCCN1c2ccccc2CCc2ccccc21,scaled lipid accumulation score,[2],0.493
CN(C)CCN1C(=O)c2ccccc2N(C)c2ccccc21 [Dibenzepine HCl],scaled lipid accumulation score,library stock concentration: 6.8 mM,≤ 0
CN(C)CCCN1c2ccccc2CCc2ccccc21 [Imipramine HCl],scaled lipid accumulation score,library stock concentration: 7.1 mM,0.618
CN(C)CCCN1c2ccccc2CCc2ccc(Cl)cc21 [Clomipramine HCl],scaled lipid accumulation score,[1],0.402
CN(C)CCCN1c2ccccc2CCc2ccccc21.Cl [Imipramine hydrochloride],scaled lipid accumulation score,[2],1.1 (active)
CN(C)CCCN1c2ccccc2CCc2ccc(Cl)cc21,scaled lipid accumulation score,[2],0.755
CN(C)CCCN1c2ccccc2CCc2ccc(Cl)cc21.Cl [Clomipramine hydrochloride] [listing 2 of 3 here],scaled lipid accumulation score,,0.968 (active)
CN(CCCN1c2ccccc2CCc2ccccc21)CC(=O)c1ccc(Cl)cc1,scaled lipid accumulation score,[2],0.191
CN(C)CCCN1c2ccccc2CCc2ccccc21 [Imipramine hydrochloride],scaled lipid accumulation score,,0.652
same,scaled lipid accumulation score,library stock concentration: 6.3 mM,0.714
same,scaled lipid accumulation score,[2],0.59
CN(C)CCCN1c2ccccc2CCc2ccc(Cl)cc21 [Clomipramine hydrochloride],scaled lipid accumulation score,library stock concentration: 5.7 mM,0.836
CN(C)CCCN1c2ccccc2CCc2ccc(Cl)cc21.Cl [Clomipramine hydrochloride] [listing 3 of 3 here],scaled lipid accumulation score,[2],1.31 (active)
C[C@@H]1CC[C@@]2(OC1)O[C@H]1C[C@H]3[C@@H]4CC=C5C[C@@H](O)CC[C@]5(C)[C@H]4CC[C@]3(C)[C@H]1[C@@H]2C [Diosgenin],scaled lipid accumulation score,[2],≤ -0.027
CCCCCCCCCCCCCCCC(=O)OC[C@@H](O)COP(=O)(O)O [1-Palmitoyl Lysophosphatidic Acid (sodium salt)],scaled lipid accumulation score,[3],0.001
CCCCCCCCCCCCCCCCOC[C@H](CO)SC(C)=O [2-thio-Acetyl MAGE],scaled lipid accumulation score,[3],≤ 0
"CCCCCC/C=C/C=C\CCCCCCCC(=O)O [9(Z),11(E)-Conjugated Linoleic Acid]",scaled lipid accumulation score,[3],0.029
CCCCCNC(=N)N/N=C/c1c[nH]c2ccc(OC)cc12 [Tegaserod maleate],scaled lipid accumulation score,[2],≤ -0.027
CCCCCNC(=N)N/N=C/c1c[nH]c2ccc(OC)cc12,scaled lipid accumulation score,[2],0.13
CCCCCNC(=N)N/N=C/c1c[nH]c2ccc(OC)cc12 [Tegaserod],scaled lipid accumulation score,[2],≤ -0.027
Cc1cc(-c2ccc(/N=N/c3ccc4c(S(=O)(=O)O)cc(S(=O)(=O)O)c(N)c4c3O)c(C)c2)ccc1/N=N/c1ccc2c(S(=O)(=O)O)cc(S(=O)(=O)O)c(N)c2c1O,scaled lipid accumulation score,[2],0.033
CCCCC[C@H](O)/C=C/[C@@H]1[C@H](C/C=C\CCCC(=O)O)[C@H](O)C[C@H]1O [8-iso Prostaglandin F2.beta.],scaled lipid accumulation score,[3],0.004
CN(C)CCCN1c2ccccc2CCc2ccc(Cl)cc21.Cl [Clomipramine HCl],scaled lipid accumulation score,[2],0.83 (active)
CC[N+]1(C)C2CCC1CC(OC(=O)C1CCC(C(=O)OC3CC4CCC(C3)[N+]4(C)CC)(c3ccccc3)c3ccccc31)C2 (stereo not drawn) [beta- Belladonnine dichloroethylate],scaled lipid accumulation score,,≤ 0
Cc1c(C(N)=O)cc([N+](=O)[O-])cc1[N+](=O)[O-] [Dinitolmide],scaled lipid accumulation score,[1],≤ 0
same,scaled lipid accumulation score,[2],≤ -0.001 and ≤ -0.027
NC1CONC1=O (racemic) [DL-Cycloserine],scaled lipid accumulation score,[2],≤ 0
COc1cc2nc(N(C)CCCNC(=O)C3CCCO3)nc(N)c2cc1OC (stereo not drawn) [Alfuzosin hydrochloride],scaled lipid accumulation score,,≤ 0
same,scaled lipid accumulation score,[2],0.274
COc1cc2nc(N3CCN(C(=O)C4CCCO4)CC3)nc(N)c2cc1OC (stereo not drawn) [Terazosin],scaled lipid accumulation score,library stock concentration: 9.6 mM,≤ 0
same,scaled lipid accumulation score,[2],0.162
COc1cc2nc(N3CCN(C(=O)c4ccco4)CC3)nc(N)c2cc1OC [Prazosin],scaled lipid accumulation score,[2],1 (active)
COc1cc2nc(N3CCN(C(=O)c4ccco4)CC3)nc(N)c2cc1OC [Prazosin HCl],scaled lipid accumulation score,[4],0.728
COc1cc2nc(N3CCN(C(=O)c4ccco4)CC3)nc(N)c2cc1OC [Prazosin hydrochloride],scaled lipid accumulation score,,0.676
same,scaled lipid accumulation score,library stock concentration: 4.8 mM,0.682
same,scaled lipid accumulation score,[2],0.361 and 0.672
COc1cc2nc(N3CCN(C(=O)c4ccco4)CC3)nc(N)c2cc1OC [Prazocin],scaled lipid accumulation score,library stock concentration: 13 mM,1.03 (active)
COc1cc2nc(N(C)CCCNC(=O)C3CCCO3)nc(N)c2cc1OC (stereo not drawn) [Alfluzosin],scaled lipid accumulation score,library stock concentration: 5.1 mM,≤ 0
COc1cc2nc(N(C)CCCNC(=O)C3CCCO3)nc(N)c2cc1OC (stereo not drawn) [Alfuzosin HCl],scaled lipid accumulation score,[1],≤ 0
same,scaled lipid accumulation score,[2],≤ 0
COc1cc2nc(N(C)CCCNC(=O)C3CCCO3)nc(N)c2cc1OC (stereo not drawn),scaled lipid accumulation score,[2],≤ 0
COc1cc2nc(N3CCN(C(=O)C4CCCO4)CC3)nc(N)c2cc1OC (stereo not drawn) [Terazosin hydrochloride],scaled lipid accumulation score,,≤ 0
same,scaled lipid accumulation score,[2],≤ -0.006
COc1cc2nc(N3CCN(C(=O)c4ccco4)CC3)nc(N)c2cc1OC.Cl [Prazosin hydrochloride],scaled lipid accumulation score,[2],1.35 (active)
COc1cc2nc(N3CCN(C(=O)C4COc5ccccc5O4)CC3)nc(N)c2cc1OC (stereo not drawn) [Doxazosin mesylate],scaled lipid accumulation score,,≤ 0
same,scaled lipid accumulation score,library stock concentration: 4.4 mM,0.151
same,scaled lipid accumulation score,[2],0.85
COc1cc2nc(N3CCN(C(=O)C4CCCO4)CC3)nc(N)c2cc1OC (stereo not drawn) [Terazosin HCl],scaled lipid accumulation score,[1],≤ 0
same,scaled lipid accumulation score,[4],0.009
same,scaled lipid accumulation score,[2],≤ 0
COc1cc2nc(N3CCN(C(=O)C4COc5ccccc5O4)CC3)nc(N)c2cc1OC (stereo not drawn) [Doxazosin Mesylate],scaled lipid accumulation score,[1],≤ 0
same,scaled lipid accumulation score,[2],0.473
COc1cc2nc(N(C)CCCNC(=O)C3CCCO3)nc(N)c2cc1OC (stereo not drawn) [Alfluzocin],scaled lipid accumulation score,[2],0.025
COc1cc2nc(N3CCN(C(=O)C4COc5ccccc5O4)CC3)nc(N)c2cc1OC (stereo not drawn) [Doxazosin],scaled lipid accumulation score,[2],0.539
O=C(O)CCC/C=C\C[C@H]1C(=O)C=C[C@@H]1/C=C/[C@@H](O)COc1ccccc1 [16-phenoxy tetranor Prostaglandin A2],scaled lipid accumulation score,[3],≤ 0
CCCCCCCCCCCCCCCC(=O)OC[C@H](COP(=O)([O-])OCC[N+](C)(C)C)OC(=O)CCCCCCCC(=O)O,scaled lipid accumulation score,[3],≤ 0
CC(C)(C)[C@]1(O)CCN2C[C@H]3c4ccccc4CCc4cccc(c43)[C@@H]2C1,scaled lipid accumulation score,[2],0.691
CC(C)(C)[C@]1(O)CCN2C[C@H]3c4ccccc4CCc4cccc(c43)[C@@H]2C1 [(+)-Butaclamol hydrochloride],scaled lipid accumulation score,[2],0.672
CCCCC[C@H](O)/C=C/C=C\CCCCCCCC(=O)O,scaled lipid accumulation score,library stock concentration: 100 uM,≤ -0.021
CCCCCC(=O)/C=C/[C@@H]1[C@@H](C/C=C\CCCC(=O)O)[C@@H](O)C[C@H]1O [15-keto Prostaglandin F2.alpha.],scaled lipid accumulation score,[3],≤ 0
Clc1ccc2c(c1)C(N1CCNCC1)=Nc1ccccc1O2 [Amoxapine] [listing 1 of 4 here],scaled lipid accumulation score,[2],1.05 (active)
Clc1ccc2c(c1)C(N1CCNCC1)=Nc1ccccc1O2 [Amoxapine] [listing 2 of 4 here],scaled lipid accumulation score,,0.863 (active)
CCN(CC)CCCCN1c2ccccc2Oc2ccc(Cl)cc21 [10-DEBC hydrochloride],scaled lipid accumulation score,[2],0.5
Clc1ccc2c(c1)C(N1CCNCC1)=Nc1ccccc1O2 [Amoxapine] [listing 3 of 4 here],scaled lipid accumulation score,[5],0.598
CCN(CC)CCCCN1c2ccccc2Oc2ccc(Cl)cc21 [Akt Inhibitor X],scaled lipid accumulation score,[1],0.225
Clc1ccc2c(c1)C(N1CCNCC1)=Nc1ccccc1O2 [Amoxapine] [listing 4 of 4 here],scaled lipid accumulation score,[5],0.886 (active)
Clc1ccc2c(c1)C(N1CCNCC1)=Nc1ccccc1O2,scaled lipid accumulation score,[2],0.843
CC(=O)NNC(=O)N1Cc2ccccc2Oc2ccc(Cl)cc21,scaled lipid accumulation score,[2],≤ 0 and ≤ -0.006
